In assay [1] the target is DNA polymerase iota (Homo sapiens) (UniProt Q9UNA4). Description: qHTS for Inhibitors of Polymerase Iota: Confirmatory Assay for Cherry-picked Compounds (AID 720496). Further: potency means the concentration at half of the fitted maximal effect. To be noted: Pol iota primer extension, TAMRA/BHQ fluorescence. A digest of the protocol: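 10 nM Pol iota + cpd, 15 min RT; start w/ 50 nM (final) TAMRA reporter/BHQ-2 template primer substrate; ex 525/em 598 nm read at 0 and 10 min kinetic.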
Sequence of DNA polymerase iota (Homo sapiens) (Q9UNA4 whole entry, looked up): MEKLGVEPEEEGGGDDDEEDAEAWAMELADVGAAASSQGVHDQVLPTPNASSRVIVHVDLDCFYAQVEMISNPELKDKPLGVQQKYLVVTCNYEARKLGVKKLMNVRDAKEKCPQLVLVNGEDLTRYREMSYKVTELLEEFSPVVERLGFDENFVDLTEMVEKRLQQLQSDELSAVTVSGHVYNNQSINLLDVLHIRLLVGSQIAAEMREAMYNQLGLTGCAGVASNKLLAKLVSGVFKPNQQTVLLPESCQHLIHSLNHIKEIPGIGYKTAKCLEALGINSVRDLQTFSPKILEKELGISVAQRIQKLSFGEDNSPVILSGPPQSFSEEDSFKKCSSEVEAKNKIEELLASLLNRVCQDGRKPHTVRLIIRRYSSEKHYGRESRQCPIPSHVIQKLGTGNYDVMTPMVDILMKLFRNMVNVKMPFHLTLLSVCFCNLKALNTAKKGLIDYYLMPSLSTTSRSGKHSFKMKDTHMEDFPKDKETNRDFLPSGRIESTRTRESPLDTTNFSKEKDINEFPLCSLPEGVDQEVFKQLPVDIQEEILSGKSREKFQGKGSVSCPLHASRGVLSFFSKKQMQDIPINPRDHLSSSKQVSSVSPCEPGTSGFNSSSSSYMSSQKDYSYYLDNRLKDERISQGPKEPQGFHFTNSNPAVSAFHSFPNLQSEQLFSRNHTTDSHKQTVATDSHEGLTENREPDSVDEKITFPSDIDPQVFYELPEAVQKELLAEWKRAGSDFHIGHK
On the technique in general: In qHTS, concentration-response curves come from the screen itself.

In assay [2] the target is DNA polymerase eta (Homo sapiens) (UniProt Q9Y253). Description: qHTS for Inhibitors of Polymerase Eta: Confirmatory Assay for Cherry-picked Compounds (AID 720502). Further: potency means the concentration at half of the fitted maximal effect. The settings on record: Pol eta primer extension, TAMRA/BHQ fluorescence, 10 min. The source says:
The Y-family of DNA polymerases, such as the Polymerase Eta (Pol eta), are specifically involved in DNA repair. Pol eta copies undamaged DNA with a lower fidelity than other DNA-directed polymerases. However, it accurately replicates UV-damaged DNA. When thymine dimers are present, this polymerase inserts the complementary nucleotides in the newly synthesized DNA, thereby bypassing the lesion and suppressing the mutagenic effect of UV-induced DNA damage. […] Thus, while Pol eta's (and most likely iota's) normal function is to protect humans against the deleterious consequences of DNA damage, under certain conditions they can have deleterious effects on human health. […] A 1536-well format, fluorescence based, high-throughput screen (AID 588591) is developed in collaboration with the National Institute of Child Health & Human Development (NICHD) to screen for inhibitors of the Pol eta enzyme. […]
Three microliters of reagents (buffer in column 3 and 4 as negative control while 10 nM Pol eta in columns 1, 2, and 5-48) were dispensed into a 1536-well black solid-bottom plate. […] The assay plates were initially read after 0 min and again after 10 min of kinetic reaction using the PerkinElmer Viewlux reader equipped with 525 nm excitation and 598 nm emission filters.

For assay [3], the target named is Ferritin light chain (Equus caballus) (UniProt P02791). The experiment in a line: qHTS Validation Assay for Identification of Novel General Anesthetics (AID 2323). The settings on record: horse apoferritin, anesthetic-site fluorescent probe displacement; series mostly up to 76.9 µM. The source says: Source: NIH Chemical Genomics Center [NCGC]
Sequence of Ferritin light chain (Equus caballus) (P02791 2-175 limits assumed): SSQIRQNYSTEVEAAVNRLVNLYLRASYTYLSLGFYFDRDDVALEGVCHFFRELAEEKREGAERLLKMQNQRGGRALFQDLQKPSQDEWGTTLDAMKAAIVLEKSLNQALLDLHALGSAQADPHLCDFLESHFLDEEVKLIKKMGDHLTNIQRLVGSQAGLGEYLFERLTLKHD
Assay Submitter: Roderic Eckenhoff, University of Pennsylvania
Screening Center PI: Christopher P. Austin, NIH
Probe Development: NIH Chemical Genomics Center [NCGC]
Anesthetic development has remained a largely empirical process. There are growing concerns about the cognitive effects of known general anesthetics and acceleration of the onset of neurodegenerative disease. The compounds' toxicity and multiple specific binding targets in the mammalian brain [4] has made them less attractive as drug leads. In this assay, a GABAergic mimetic model system, apoferritin and a profluorescent 1-aminoanthracene ligand (1-AMA), was used to construct a competitive binding assay for identification of novel general anesthetics. […]
in PBS) in columns 3, 4 as negative control and 1-AMA/apoferritin mixture (10 uM horse-spleen apoferritin in 50% saturated 1-aminoanthracene in PBS) in columns 1, 2, 5-48) was dispensed into 1536-well Greiner black assay plates. […] The plates were incubated for 10 min at room temperature, and then read on an EnVision HTS multilabel reader (Perkin-Elmer, Waltham, MA) (end point read, 3 min/plate) using Fura2 BFP excitation filter (380 nm, bandwidth 10 nm) and fluorescein emission filter (535 nm, bandwidth 25 nm) set. […] Activity was computed as the normalized fluorescence response relative to free 1-AMA and 1-AMA/apoferritin complex values. […]

Assay [4] in a line: Validation screen for inhibitors of Lassa infection (AID 463096; calls by dose curve). To be noted: Lassa virus infection, cell-based; series mostly up to 46.1 µM.
Assay [5] deals with Tyrosyl-DNA phosphodiesterase 1 (Homo sapiens) (UniProt Q9NUW8). Description: Confirmation Assay for Inhibitors of Tyrosyl-DNA Phosphodiesterase (TDP1) (AID 489007). Further: potency means the concentration at half of the fitted maximal effect; nearly all actives have a fitted effect of over 40% in size. To be noted: recombinant human TDP1 enzymatic activity, dose-response. A digest of the protocol:
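Compounds are preincubated 15 min at room temperature with 1 nM recombinant human Tdp1. The reaction starts on adding 15 nM FITC-phosphotyrosine DNA substrate, runs 5 min, and is detected by AlphaScreen beads after 10 min.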

Inconclusive results are not listed. This is one part of the list. Calls of active or inactive are those of the source. Unless noted, the call rests on the fitted dose curve; in most records, active means well fitted curve in the direction sought with a large enough effect; inconclusive means small, poorly fitted or top-dose-only effect, or another doubt; inactive means no such curve, though single readings can be large; an effect the other way counts as inactive or inconclusive.

Sequence of Tyrosyl-DNA phosphodiesterase 1 (Homo sapiens) (Q9NUW8 whole entry, looked up): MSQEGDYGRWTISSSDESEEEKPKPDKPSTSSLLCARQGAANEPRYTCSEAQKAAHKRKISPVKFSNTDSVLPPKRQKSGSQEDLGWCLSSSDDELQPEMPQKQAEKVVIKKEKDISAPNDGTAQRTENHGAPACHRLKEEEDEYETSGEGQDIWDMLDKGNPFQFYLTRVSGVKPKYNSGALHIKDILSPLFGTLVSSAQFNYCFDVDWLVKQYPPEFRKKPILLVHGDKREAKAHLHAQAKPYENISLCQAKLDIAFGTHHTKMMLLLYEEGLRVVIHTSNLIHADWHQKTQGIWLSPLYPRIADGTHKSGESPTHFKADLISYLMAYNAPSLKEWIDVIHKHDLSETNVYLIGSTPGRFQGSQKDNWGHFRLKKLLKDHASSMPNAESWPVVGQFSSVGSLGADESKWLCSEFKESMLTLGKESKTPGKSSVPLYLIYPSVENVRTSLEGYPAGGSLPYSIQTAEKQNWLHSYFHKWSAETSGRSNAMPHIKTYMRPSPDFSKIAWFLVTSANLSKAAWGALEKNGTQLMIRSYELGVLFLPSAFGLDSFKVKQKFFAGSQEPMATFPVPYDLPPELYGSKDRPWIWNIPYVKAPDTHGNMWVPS
Sequence of DNA polymerase eta (Homo sapiens) (Q9Y253 whole entry, looked up): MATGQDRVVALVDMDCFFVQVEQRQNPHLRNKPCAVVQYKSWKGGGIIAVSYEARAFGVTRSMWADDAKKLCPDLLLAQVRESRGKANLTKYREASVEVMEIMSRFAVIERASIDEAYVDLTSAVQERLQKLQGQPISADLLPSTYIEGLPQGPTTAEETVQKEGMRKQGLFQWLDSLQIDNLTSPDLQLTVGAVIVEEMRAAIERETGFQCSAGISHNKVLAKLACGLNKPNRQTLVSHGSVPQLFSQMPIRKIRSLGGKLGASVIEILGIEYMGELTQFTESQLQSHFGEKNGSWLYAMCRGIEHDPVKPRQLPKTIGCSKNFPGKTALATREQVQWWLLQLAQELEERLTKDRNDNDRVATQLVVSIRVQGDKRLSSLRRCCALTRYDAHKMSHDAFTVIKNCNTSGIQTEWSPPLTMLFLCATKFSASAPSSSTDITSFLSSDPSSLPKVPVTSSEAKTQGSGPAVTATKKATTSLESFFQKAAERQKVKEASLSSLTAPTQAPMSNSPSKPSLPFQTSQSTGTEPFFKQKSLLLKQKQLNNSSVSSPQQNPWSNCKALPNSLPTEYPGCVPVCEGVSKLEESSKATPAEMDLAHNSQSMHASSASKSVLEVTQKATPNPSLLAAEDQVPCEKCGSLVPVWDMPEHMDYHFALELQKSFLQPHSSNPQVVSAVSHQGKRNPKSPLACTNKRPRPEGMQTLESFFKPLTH

For `Cc1c(C(=O)O)cccc1-n1c(C)cc(/C=C2\C(=O)NC(=O)N(c3ccc4c(c3)OCO4)C2=O)c1C`, the results for the Potency in assay [1] and in assay [2] were 15 µM (active) and 8.49 µM (active), respectively.

With `CN1C2CCC1CC(NC(=O)c1nn(C)c3ccccc13)C2` (stereo not given), the outcome in assay [3] and in assay [4] was inactive.

On to `O=C(O)c1cc[c]([Sb](=[O])([OH])[OH])cc1[N+](=O)[O-]`, for which, in assay [5], the Potency was 2 µM (active).

The record behind these values is PubChem BioAssay (NCATS).
